Each structure is given as a SMILES string. Active and inactive are the calls of the source. The calls were made as follows: active = hit-call score of the fitted dose curve at least 0.9, where 1 is the maximum; inactive = score below 0.9.

As usually defined, the AC50 is the midpoint of the concentration-response curve, whichever way the signal moves.

System in the first experiment: not listed separately
The experiment can be described thus: ATG_CRE_CIS: Attagene CIS-FACTORIAL HepG2 Assay for human cAMP Responsive Element (CRE) binding protein 3 (AID 2282926). As to conditions: HepG2 CRE cis-reporter, Attagene multiplexed mRNA; actives raise or lower the signal. A digest of the protocol:
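Multiplexed transcription-unit reporters transfected into HepG2; 24 h dosing; RT-PCR/capillary electrophoresis fluorescence read-out; bidirectional fit vs DMSO.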
Consider `CCc1c(Br)c(Br)c(Br)c(Br)c1Br`, for which the compound was called inactive.
Consider `O=C(CC(=O)C(F)(F)C(F)(F)F)C(F)(F)F`, for which the call was inactive.
As to `CCC(=O)OCCc1ccccc1`, the result was inactive.
As for `FC(F)(F)C(F)(F)C(F)(F)C(F)(F)C(F)(F)C(F)(F)CCS`, the compound was called inactive.
Regarding `O=C(O)C(F)(OC(F)(F)C(F)(OC(F)(F)C(F)(F)C(F)(F)F)C(F)(F)F)C(F)(F)F` (centres undefined), the outcome was inactive.
For the compound `Cc1cc(C)cc(O)c1`, the result was inactive.
As for `CN(C)Cc1ccccc1O`, the call was inactive.
On to `CC(CCl)OP(=O)(OC(C)CCl)OC(C)CCl` (centres undefined), for which the call was inactive.
Consider `Cc1cccc(N(C)C)c1`, for which the result was inactive.
Regarding `Cc1ccc(S(=O)(=O)OCC(F)(F)C(F)(F)C(F)(F)C(F)(F)C(F)(F)C(F)F)cc1`, the compound was classed as inactive.
For the compound `C=CC(=O)OCC(F)(F)C(F)(F)C(F)(F)C(F)(F)COC(=O)C=C`, the concentration at half-maximal activity (AC50) is 43.5 µM (active).
`CCCCCC=O`: the result was inactive.
On the same count and under the same terms, as for `O=C(O)C(F)(F)C(F)(F)C(F)(F)C(F)(F)F`, the entry is “inactive”.
With `FC(F)(I)C(F)(F)C(F)(F)C(F)(F)I`, the compound was classed as inactive.
In the case of `O=C(OCCOCCOCCOC(=O)c1ccccc1)c1ccccc1`, the outcome was inactive.
Same read-out and setting: next, `CC(C)=CCCC(C)CCOC(=O)C(C)C` (centres undefined): “inactive”; `CCCCOCCOCCOC(=O)CCCCC(=O)OCCOCCOCCCC`: “inactive”.
On to `CC(Cc1ccc(O)c(O)c1)C(C)Cc1ccc(O)c(O)c1` (centres undefined), for which the concentration at half-maximal activity (AC50) was 22.9 µM (active).
As to `c1ccc(B(c2ccccc2)c2ccccc2)cc1`, the outcome was inactive.
On to `COC(=O)C1CCC(C(=O)OC)CC1` (centres undefined), for which the result was inactive.
Same read-out and setting: next, `O=S(=O)(O)c1ccc2ccccc2c1`: “inactive”; `FC(F)(F)C(F)(F)CNCC(F)(F)C(F)(F)F`: “inactive”; `NC(=O)C(F)(F)C(F)(F)C(F)(F)C(F)(F)F`: “inactive”.
On the same count and under the same terms, as for `FC(F)(F)C(F)(F)C(F)(F)C(F)(F)C(F)(F)CCI`, the entry is “inactive”.
As for `CCN(CC)c1ccc2c(C)cc(=O)oc2c1`, the AC50 is 30.7 µM (active).
Turning to `CCCCCCCCCCCCCCCC[N+](C)(C)Cc1ccccc1`, the call was inactive.
Take `Nc1ccc([N+](=O)[O-])cc1O`: the call was inactive.
Consider `FC(F)(F)C(F)(F)C(F)(F)C(F)(F)C(F)(F)C(F)(F)C(F)(F)C(F)(F)CCS`, for which the call was inactive.
Same read-out and setting: next, `OC[C@@H](O)[C@@H](O)[C@H](O)[C@@H](O)CO`: “inactive”; `C=CC/C=C/C/C=C/C/C=C/C`: “inactive”; `c1ccc(-c2ccccc2-c2ccccc2)cc1`: “inactive”.

The target of a further experiment is CCAAT/enhancer-binding protein beta (Homo sapiens) (UniProt P17676). The experiment can be described thus: ATG_C_EBP_CIS: Attagene CIS-FACTORIAL HepG2 Assay for human CCAAT/Enhancer Binding Protein (C/EBP) beta (AID 2282927). As to conditions: HepG2 Attagene cis-factorial transcription factor reporter; actives raise or lower the signal. A digest of the protocol: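 Transiently transfected HepG2 (MRTU library, endogenous TF-driven promoters); 24 h dosing; total RNA → oligo(dT) RT → PCR → 6-FAM primer extension → HpaI digest → CE; fit bidirectionally vs DMSO.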
Sequence of CCAAT/enhancer-binding protein beta (Homo sapiens) (P17676 whole entry, looked up): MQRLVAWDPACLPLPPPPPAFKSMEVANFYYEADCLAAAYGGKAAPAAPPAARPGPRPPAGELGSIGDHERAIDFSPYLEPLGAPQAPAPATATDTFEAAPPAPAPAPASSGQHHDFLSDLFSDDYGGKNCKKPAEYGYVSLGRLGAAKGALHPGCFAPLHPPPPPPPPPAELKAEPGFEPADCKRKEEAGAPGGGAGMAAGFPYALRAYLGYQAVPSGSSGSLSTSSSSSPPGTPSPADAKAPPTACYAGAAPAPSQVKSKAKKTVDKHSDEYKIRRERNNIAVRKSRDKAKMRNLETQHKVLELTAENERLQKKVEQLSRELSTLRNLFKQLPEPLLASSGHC
As for `CCc1c(Br)c(Br)c(Br)c(Br)c1Br`, the outcome was inactive.
`O=C(CC(=O)C(F)(F)C(F)(F)F)C(F)(F)F`: the outcome was inactive.
On to `CCC(=O)OCCc1ccccc1`, for which the result was inactive.
Take `FC(F)(F)C(F)(F)C(F)(F)C(F)(F)C(F)(F)C(F)(F)CCS`: the outcome was inactive.
As for `O=C(O)C(F)(OC(F)(F)C(F)(OC(F)(F)C(F)(F)C(F)(F)F)C(F)(F)F)C(F)(F)F` (centres undefined), the result was inactive.
Still for that read-out and setting: next, `Cc1cc(C)cc(O)c1`: “inactive”; `CN(C)Cc1ccccc1O`: “inactive”; `CC(CCl)OP(=O)(OC(C)CCl)OC(C)CCl` (centres undefined): “inactive”.
`Cc1cccc(N(C)C)c1`: the result was inactive.
As for `Cc1ccc(S(=O)(=O)OCC(F)(F)C(F)(F)C(F)(F)C(F)(F)C(F)(F)C(F)F)cc1`, the outcome was inactive.
`C=CC(=O)OCC(F)(F)C(F)(F)C(F)(F)C(F)(F)COC(=O)C=C`: the AC50 was 50 µM (active).
`CCCCCC=O`: the result was inactive.
Turning to `O=C(O)C(F)(F)C(F)(F)C(F)(F)C(F)(F)F`, the result was inactive.
For `FC(F)(I)C(F)(F)C(F)(F)C(F)(F)I`, the outcome was inactive.
For `O=C(OCCOCCOCCOC(=O)c1ccccc1)c1ccccc1`, the result was inactive.
Turning to `CC(C)=CCCC(C)CCOC(=O)C(C)C` (centres undefined), the outcome was inactive.
`CCCCOCCOCCOC(=O)CCCCC(=O)OCCOCCOCCCC`: the result was inactive.
Consider `CC(Cc1ccc(O)c(O)c1)C(C)Cc1ccc(O)c(O)c1` (centres undefined), for which the outcome was inactive.
On the same count and under the same terms, next, `c1ccc(B(c2ccccc2)c2ccccc2)cc1`: “inactive”; `COC(=O)C1CCC(C(=O)OC)CC1` (centres undefined): “inactive”.
Same read-out and setting: as for `O=S(=O)(O)c1ccc2ccccc2c1`, the entry is “inactive”; as for `FC(F)(F)C(F)(F)CNCC(F)(F)C(F)(F)F`, “inactive”.
For the compound `C=CC(=O)OCC(F)(F)C(F)(F)C(F)(F)C(F)(F)C(F)(F)C(F)(F)C(F)(F)F`, the outcome was inactive.
For `NC(=O)C(F)(F)C(F)(F)C(F)(F)C(F)(F)F`, the outcome was inactive.
Consider `FC(F)(F)C(F)(F)C(F)(F)C(F)(F)C(F)(F)CCI`, for which the outcome was inactive.
Consider `CCN(CC)c1ccc2c(C)cc(=O)oc2c1`, for which the outcome was inactive.
Consider `CCCCCCCCCCCCCCCC[N+](C)(C)Cc1ccccc1`, for which the outcome was inactive.
For the compound `Nc1ccc([N+](=O)[O-])cc1O`, the result was inactive.
Same read-out and setting: next, `FC(F)(F)C(F)(F)C(F)(F)C(F)(F)C(F)(F)C(F)(F)C(F)(F)C(F)(F)CCS`: “inactive”; `OC[C@@H](O)[C@@H](O)[C@H](O)[C@@H](O)CO`: “inactive”.
As to `C(=C(c1ccccc1)c1ccccc1)c1ccccc1`, the outcome was inactive.
In the case of `C=CC/C=C/C/C=C/C/C=C/C`, the outcome was inactive.
The same measure, in the same setting: as for `OCCCC(F)(F)C(F)(F)C(F)(F)C(F)(F)C(F)(F)C(F)(F)C(F)(F)F`, the entry is “inactive”; as for `c1ccc(-c2ccccc2-c2ccccc2)cc1`, “inactive”.

System in the next experiment: not listed separately
The experiment can be described thus: ATG_CMV_CIS: Attagene CIS-FACTORIAL HepG2 Assay for human CMV (Internal Marker) (AID 2282928).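 Also: endpoint acts as a background internal control marker rather than a target.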 To be noted: HepG2 CMV promoter reporter, transcription factor profiling; actives raise or lower the signal. In outline:
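Endogenous transcription factor activity read in HepG2 via transfected cis-promoter reporter units. After 24 h dosing, reporter mRNA measured by RT-PCR/capillary electrophoresis; gain or loss of signal fit relative to DMSO.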
On to `CC(CCl)OP(=O)(OC(C)CCl)OC(C)CCl` (centres undefined), for which the result was inactive.
As to `CCCCOCCOCCOC(=O)CCCCC(=O)OCCOCCOCCCC`, the outcome was inactive.
As for `c1ccc(B(c2ccccc2)c2ccccc2)cc1`, the concentration at half-maximal activity (AC50) is 71 µM (active).
On to `C=CC(=O)OCC(F)(F)C(F)(F)C(F)(F)C(F)(F)C(F)(F)C(F)(F)C(F)(F)F`, for which the call was inactive.
For the compound `CCCCCCCCCCCCCCCC[N+](C)(C)Cc1ccccc1`, the concentration at half-maximal activity (AC50) was 44.8 µM (active).
Take `FC(F)(F)C(F)(F)C(F)(F)C(F)(F)C(F)(F)C(F)(F)C(F)(F)C(F)(F)CCS`: the call was inactive.
On the same count and under the same terms, next, `OC[C@@H](O)[C@@H](O)[C@H](O)[C@@H](O)CO`: “inactive”.
As for `C(=C(c1ccccc1)c1ccccc1)c1ccccc1`, the half-maximal activity concentration (AC50) was 30 µM (active).
`OCCCC(F)(F)C(F)(F)C(F)(F)C(F)(F)C(F)(F)C(F)(F)C(F)(F)F`: the result was inactive.

The record behind these values is PubChem BioAssay (EPA / NIEHS).
